Assay outcomes (PubChem BioAssay)
An excerpt weighted towards active compounds, which were near 19% of everything screened.
DT40 TDP1 no CPT: qHTS for Inhibitors of human tyrosyl-DNA phosphodiesterase 1 (TDP1): qHTS in cells in absence of CPT | DT40 Tdp1-/- hTDP1 cells, no CPT, ATP luminescence, 48 h | Potency, µM (highest dose often 46.2 µM), inactives show at the highest dose activity change, negative = growth inhibition, usual class: inhibitors | hit rate 15% among 420,000 | AID 686978, 2013; also: potency is read from the fitted curve at half-maximal effect; nearly all actives have a fitted effect of over 55% in size
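Camptothecin absent (DMSO only). Human TDP1-complemented DT40 knockout cells, 400 cells/well, 37 °C for minimum 48 hr; ATP measured via CellTiter-Glo, 30 min dark incubation, luminescence.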
IL1B secr inh: blocks inflammasome-driven IL-1 beta release. AID 743279. THP-1 LPS/ATP IL-1B secretion, AlphaLISA, 16 h; active compounds read low. activity change, % at 57.5 µM. hit rate 4.7% among 360,000; in the data active = activity change below about -50%; inconclusive = mostly about -30% to -49%
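THP-1 cells pretreated 1 hr with compounds (up to 57.5 uM final), then stimulated with LPS (250 ng/mL final) plus ATP (1.25 mM final); secreted IL-1B measured by AlphaLISA after 16 hr, decreased signal indicating inhibition.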
HT1080NT lethal: kills 2HG-producing HT-1080-NT fibrosarcoma cells; HT-1080-NT fibrosarcoma viability, CellTiter-Glo ATP luminescence, 48 h; Potency, µM (top dose mostly 46.1 µM), inactives show at the highest dose activity, negative = less viability, usual class: cytotoxic; hit rate 1.6% among 360,000; AID 686970;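 also: NT is the 2HG producing partner of a matched IDH1 knockdown line; potency is read from the fitted curve at half-maximal effect; 0% = DMSO-treated cells and -100% = media-only wells without cells; nearly all actives have a fitted effect of over 55% in size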
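HT-1080-NT fibrosarcoma cells (2HG-overproducing), 750 cells/well in RPMI with 5% FBS, dosed after 2 h and incubated 48 h at 37C. CellTiter-Glo luminescence normalized to DMSO and no-cell wells; concentration-response curves fitted and classed.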
uPA surface inh: cell surface uPA generation inhibition; cell surface uPA generation assay, qHTS; Potency, µM (series often up to 38.3 µM), inactives show at the highest dose activity change, negative = inhibition, usual class: inhibitors; hit rate 0.31% among 330,000; AID 540303; active = well fitted inhibition curve with a large enough effect; inconclusive = small, poorly fitted or top-dose-only effect; inactive = no such curve, though single readings can be large or run the other way; tested in mouse RAW 264.7 cells; also: potency is read from the fitted curve at half-maximal effect; nearly all actives have a fitted effect of over 55% in size
DT40 TDP1 CPT: DT40-hTDP1 cell growth loss with CPT; chicken DT40 Tdp1-/-;hTDP1 cells + 20 nM CPT, ATP luminescence, 48 h; Potency, µM (titrated, usually from 46.2 µM), for the others: top-dose activity change, negative = growth inhibition, most hits filed as inhibitors; hit rate 12% among 420,000; also: potency is read from the fitted curve at half-maximal effect; nearly all actives have a fitted effect of over 55% in size
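Chicken DT40 Tdp1-/- cells complemented with human TDP1, 400 cells/well, exposed to compounds plus 20 nM camptothecin for at least 48 h at 37 C; viability read as ATP content by CellTiter-Glo luminescence.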
HT1080 IDH1KD tx: HT-1080 IDH1 knockdown cell toxicity (counter line); HT-1080 IDH1 knockdown viability, ATP luminescence, 48 h; Potency, µM (highest dose often 46.1 µM), inactives show top-dose activity, negative = toxicity, usual class: cytotoxic; hit rate 2% among 360,000; AID 686971;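 also: potency is read from the fitted curve at half-maximal effect; 0% = DMSO wells and -100% = cell-free medium wells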
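In this qHTS, HT-1080 cells depleted of IDH1 are exposed for 48 h at 37 °C to compound titrations. Toxicity is scored from CellTiter-Glo luminescence, with DMSO as full viability and medium alone as none.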
Starred values were filed as active, the others as inactive; ? = inconclusive; . = no result shown; ! = not active in a repeat; [ ] = remark or other dose. Unless noted, calls follow the shape of the dose curve; as a rule, active = well fitted curve in the direction sought with a large enough effect; inconclusive = small, poorly fitted or top-dose-only effect, or another doubt; inactive = no such curve, though single readings can be large; an effect the other way counts as inactive or inconclusive. Unless noted, % is scaled to controls: 0 for no effect and ±100 for the full control effect.

SMILES | DT40 TDP1 no CPT | IL1B secr inh | HT1080NT lethal | uPA surface inh | DT40 TDP1 CPT | HT1080 IDH1KD tx
O=C(O)c1ccc(N/N=C/c2ccc(-c3ccccc3Cl)o2)cc1 | -7% | -24 | ? | 5% | 2% | 23µM*
CCOC(=O)C(C)Sc1nc(-c2ccccn2)ncc1OC (configuration not stated) | 5.8µM* | 73 | -12% | -1% | 2.9µM* | -1%
CCC(C)Nc1nc(Cl)nc(N(C#N)CN2C(=O)c3ccccc3S2(=O)=O)n1 (configuration not stated) | ? | -66* | -20% | -2% | 15µM* | -23%
O=C(c1ccc(CSc2nc3ccncc3n2Cc2ccccc2F)cc1)N1CCCCCC1 | 26µM* | . | . | . | ? | .
COC(=O)c1c(C)c2c(C)cc3ccccn3c-2c1C(=O)OC | 29µM* | -5 | -3% | -5% | ? | -11%
CCOC(=O)C1=C(c2ccccc2)N=c2s/c(=C\c3cc(OC)c(OC)c(OC)c3)c(=O)n2C1c1cccs1 (configuration not stated) | 6.5µM* | -2 | -9% | 2% | ? | -2%
NC(=O)C1CCCN(C(=O)CN2C(=O)NC(c3ccccc3)(c3ccccc3)C2=O)C1 (configuration not stated) | -26% | 26 | 9% | 1% | -5% | 8%
Cc1oc(-c2ccccc2NC(=O)C2CCC2)nc1CNC(=O)c1ccc2ccccc2c1 | -9% | . | . | . | 2%[9.04 µM] | .
O=C(NC1(C(F)(F)F)C(=O)Nc2c1c(=O)[nH]c(=O)n2-c1ccccc1)c1ccccc1 (configuration not stated) | ? | . | . | . | -14% | .
COc1ccc(OC)c(NC(=O)Nc2ccccc2C)c1 | -10% | -18 | 24% | 4% | 0% | 20%
NC(c1csc(Nc2ncccn2)n1)c1ccccc1Cl (configuration not stated) | 21µM* | -1 | ? | . | 21µM* | ?
Cc1cc(OC(C)C(=O)N(Cc2ccco2)Cc2ccco2)cc(C)c1Cl (configuration not stated) | 9.2µM* | . | . | . | 15µM* | .
CCC(=O)N1CCC1(C)C(=O)Nc1ccc(Cl)c(Cl)c1 (configuration not stated) | ? | 3 | -4% | . | -27% | 12%
OCCN1CCN(Cc2cc(Br)cc(Br)c2O)CC1 | -24% | 0 | 4% | . | -15% | -28%
Cn1c(=O)cc(SCC(=O)N2CCCC2)c2ccccc21 | 0% | 4 | 21% | -2% | 7% | 28%
CCc1sc(C(=O)Nc2ccc3c(c2)OCO3)cc1C | ? | -80* | -6% | 1% | -3% | -3%
O=C(NCc1ccccc1)c1cc(C2CCCN(S(=O)(=O)c3cccs3)C2)on1 (configuration not stated) | ? | -59* | 20% | . | ? | 10%
Cc1ccc(NC(=O)c2cc(S(=O)(=O)N3CCCc4ccccc43)ccc2F)cc1F | 6.5µM* | . | . | . | 16µM* | .
COc1ccc(C2CC(=O)C=C(NCCC(C)C)C2)cc1 (configuration not stated) | 15µM* | -21 | -16% | 3% | ? | -9%
NC(=O)NC1NC(=O)NC1=O (configuration not stated) | 6% | -3 | 2% | -5% | -5% | 8%
COc1ccc(-c2n(Cc3ccccc3)c3ccccc3[n+]2Cc2ccccc2)cc1 | 0.26µM* | -87* | 4.6µM* | ? | 0.46µM* | 5.8µM*
COc1ccc(NC(=O)NC(C)C2CC3CCC2C3)cc1 (configuration not stated) | -16% | -80* | 14% | -1% | 11% | -10%
COc1ccc(NC(=O)c2ccc3c(=O)n(Cc4ccco4)c(=S)[nH]c3c2)c(OC)c1 | 13µM* | 21 | 0% | 0% | ? | -5%
Cc1csc(=O)n1CC(=O)OCC(=O)NC(C)c1ccc(F)cc1 (configuration not stated) | 1% | 0 | 13% | 8% | -17% | 9%
COc1ccc(-c2cc(C(=O)Nc3c(C)nn(Cc4ccc(C)cc4)c3C)no2)cc1OC | -5% | . | . | . | ? | .
SMILES | DT40 TDP1 no CPT | IL1B secr inh | HT1080NT lethal | uPA surface inh | DT40 TDP1 CPT | HT1080 IDH1KD tx
O=C1c2ccccc2N2C(=O)c3ccccc3[C@H]2N1c1ccccc1 | 18µM* | -14 | -19% | 0% | 16µM* | -12%
COc1ccc(OC)c(NC(=O)CCN2CCCC(C)C2)c1 (configuration not stated) | -23% | 19 | -8% | 4% | 0% | -6%
O=C(NCc1ccc(Cl)cc1)C1CCN(S(=O)(=O)c2ccc(F)cc2)CC1 | 18µM*! | -64* | -11% | -2% | 3.7µM* | -8%
O=c1c2ccccc2nc(-c2ccco2)n1CCCn1ccnc1 | -7% | 16 | 0% | . | -25% | -19%
COc1ccccc1NS(=O)(=O)c1ccc(C)c(NC(=O)c2ccc(S(=O)(=O)N3CCCCCC3)cc2)c1 | 21µM* | -3 | -9% | -10% | ? | -2%
C=CCn1c(SCC(=O)N(C)CC(=O)Nc2ccc(C)cc2)nnc1-c1ccncc1 | -5% | 44 | 1% | 3% | 17% | 6%
CCN1CCN(c2c(Cl)cccc2NC(=O)c2cc3ccccc3o2)CC1 | 18µM* | -25 | -2% | -7% | ? | 0%
Cc1ccc(/C=N/NC(=O)c2cccs2)o1 | -2% | -5 | 3% | 7% | -10% | -1%
CCOC(=O)c1sc2nc(N3CCOCC3)c3c(c2c1N)CCCC3 | -19% | -4 | 19% | 2% | ? | 8%
COc1ccc(N2CC(NC(=O)C3CC3)CC2=O)cc1OC (configuration not stated) | -6% | . | . | . | 9% | .
CCC(C)(C)NC(=O)C(c1ccccc1F)N(Cc1ccco1)C(=O)Cn1nnc2ccccc21 (configuration not stated) | ? | -4 | -1% | 18% | -24% | 0%
C[C@@H](C(=O)Nc1ccc2ccccc2c1)[C@H]1C[C@]1(C)[C@H](NC(=O)c1cnccn1)c1ccccc1 | ? | -52* | -4% | 5% | ? | -9%
CC(OC(=O)[C@@H](NC(=O)OCc1ccccc1)C(C)C)C(=O)Nc1ccc(N2CCOCC2)cc1 (some centres not stated) | ? | 0 | -2% | -9% | 21µM* | -1%
COc1ccc(OCC(=O)OCc2cc(=O)n3nc(C4CCCCC4)sc3n2)cc1 | 4% | . | . | . | 2% | .
O=C1NC[C@@H](CCCCN2C[C@H](Cc3ccc(O)cc3)N(CCc3ccccc3)C(=O)C2=O)N(CCc2ccc(O)cc2)C1=O | -14% | -14 | 11% | . | -22% | 25%
CCCn1c(Nc2cccc(OC)c2)nc2ccccc21 | ? | -17 | 3% | -7% | ? | 4%
